Measurements published in PubChem BioAssay (EPA / NIEHS).
Active and inactive are the calls of the source. Rule for the calls: active = hit-call score of the fitted dose curve at least 0.9, where 1 is the maximum; inactive = score below 0.9.

read-out: Human Leukocyte Antigen - DR isotype (HLADR), HLA-DRA (gene 3122); test: BSK_BE3C_HLADR: BioMAP Diversity Plus: BE3C Assay for Human Leukocyte Antigen - DR isotype (HLADR) Biomarker Activity (AID 2283032); settings: primary human bronchial epithelial cells; actives raise or lower the signal
Protocol: BSK_BE3C is a cell-based, multiplexed-readout assay that uses bronchial epithelial cell, a human lung primary cell, with measurements taken at 24 hours after chemical dosing in a 96-well plate.BSK_BE3C_HLADR is an assay component measured in the BSK_BE3C assay. It measures HLA-DR antibody related to regulation of gene expression using ELISA technology.Data from the assay component BSK_BE3C_HLADR was analyzed into 1 assay endpoint. This assay endpoint, BSK_BE3C_HLADR, was analyzed with bidirectional fitting relative to DMSO as the negative control and baseline of activity. Using a type of binding reporter, gain or loss-of-signal activity can be used to understand changes in the signaling as they relate to the gene HLA-DRA. Furthermore, this assay endpoint can be referred to as a primary readout, because this assay has produced multiple assay endpoints where this one serves a signaling function. To generalize the intended target to other relatable targets, this assay endpoint is annotated to the cell adhesion molecules intended target family, where the subfamily is MHC Class II.
The levels of cell surface (or secreted, indicated by the prefix "s") biomarker endpoints were measured by ELISA. Overt cytotoxicity to cells in confluent adherent cultures (all systems other than the BT system) was assessed by measuring total protein levels using sulforhodamine B (SRB) staining in parallel cultures at the time of biomarker measurements, indicated as SRB endpoints. For proliferation assays for adherent cell types, individual cell types are cultured at sub-confluence and relative cell numbers quantified by SRB staining at time points optimized for each system (48 h: 3C and CASM3C systems; 72 h: BT and HDF3CGF systems; 96 h: SAg system). SRB was performed by staining cells with 0.1% SRB after fixation with 10% TCA and reading wells at 560 nm.Viability and proliferation of PBMC (T cells) was quantified by Alamar Blue reduction for the SAg and BT systems. For PBMC viability (referred to as PBMC Cytotoxicity within the assay endpoint names), cells were plated (75,000/well in a 96-well plate) and then chemical samples added for 1 h before addition of activators, SEB and TSST-1 (20 ng/mL final concentration each). Cells were incubated for 90 h. Then, Alamar Blue (20 uL/well) (Invitrogen, Cat DAL1100) was added for 6 h, and the plates were read with a fluorescence microplate reader at 546/580 nm (excitation/emission). For PBMC proliferation, cells were plated and activated as above but incubated for only 16 h prior to addition of Alamar Blue. Plates were read after 6 h.

| SMILES | outcome | AC50 |
| --- | --- | --- |
| CO[C@@H]1COCC[C@@H]1N[C@@H]1CC[C@@](C(=O)N2CCc3ncc(C(F)(F)F)cc3C2)(C(C)C)C1 | inactive |  |
| CC(N)=O | inactive |  |
| CC(C)NCC(O)c1ccc(O)c(O)c1 (stereo not given) | inactive |  |
| CC(C)(C)c1ccccc1 | inactive |  |
| CCCC[C@H]1CN(CC2CCOCC2)C(=O)OC12CCN(C1(C)CCN(C(=O)c3c(C)ncnc3C)CC1)CC2 | inactive |  |
| O=C1OC(c2ccc(O)cc2)(c2ccc(O)cc2)c2ccccc21 |  | 0.379 µM (active) |
| CCCCCCC(CCCCCCCCCCC(=O)OCC(COC(C)=O)OC(C)=O)OC(C)=O (stereo not given) |  | 10 µM (active) |
| CCCC(=O)O | inactive |  |
| CC(=O)OCC(COC(C)=O)OC(C)=O | inactive |  |
| CN(C)CCCN(C)CCCN(C)C | inactive |  |
| NC=O | inactive |  |
| C=CCc1ccc(OC)c(OC)c1 | inactive |  |
| Oc1ccccc1O | inactive |  |
| CCCCC(CC)COC(=O)CCCCCCCC(=O)OCC(CC)CCCC (stereo not given) | inactive |  |
| CCc1nc(N)nc(N)c1-c1ccc(Cl)cc1 | inactive |  |
| CC(C)c1cccc(C(C)C)c1NC(=O)NS(=O)(=O)c1cc(C(C)(C)O)co1 | inactive |  |
| CCCCC(CC)CO (stereo not given) | inactive |  |
| Cc1occc(=O)c1O | inactive |  |
| O=C1CCCCC1 | inactive |  |
| N[C@@H](Cc1c[nH]c2ccccc12)C(=O)O | inactive |  |

| SMILES | outcome | AC50 |
| --- | --- | --- |
| O=C(NS(=O)(=O)/C=C/c1cccs1)c1ccc(F)cc1Br | inactive |  |
| CC(C)c1cccc(C(C)C)c1 | inactive |  |
| CC1=C(C)S(=O)(=O)CCS1(=O)=O | inactive |  |
| CC1(C)C(=O)NC(=O)N1CO | inactive |  |
| CCN(CC)CCOc1ccc(C(=C(Cl)c2ccccc2)c2ccccc2)cc1 |  | 15.2 µM (active) |
| O=C1c2c(O)cccc2Cc2cccc(O)c21 | inactive |  |
| OCC(CO)n1cnc(-c2ccc(F)cc2)c1-c1ccnc(Oc2ccccc2)n1 | inactive |  |
| NC1CCCCC1 | inactive |  |
| CCCCCCCCCCCCCCCCO | inactive |  |
| COC(=O)CCC(=O)OC | inactive |  |
| CC(COCC(C)OC(=O)c1ccccc1)OC(=O)c1ccccc1 (stereo not given) | inactive |  |
| CCCCCCCC(=O)OC | inactive |  |
| CCCCc1nc2cccnc2n1Cc1ccc(-c2ccccc2-c2nnn[nH]2)cc1 | inactive |  |
| O=C1NC(=O)C(c2ccccc2)(c2ccccc2)N1 | inactive |  |
| Cc1ccc(C(C)(C)C)c(O)c1 | inactive |  |
| COc1ccc(C(=O)Nc2nc3ccccc3c(NCc3ccccc3)c2C#N)cc1 | inactive |  |
| Cn1cnc2c1c(=O)[nH]c(=O)n2C | inactive |  |
| CCCCCCCCCCCCCCOS(=O)(=O)O |  | 20 µM (active) |
| CSc1ccc(Oc2ccc(S(N)(=O)=O)cc2CN(C)C)cc1C | inactive |  |
| O=Cc1ccccc1C=O | inactive |  |
